This note sets out measurements from PubChem BioAssay (NCI).

Several values for one entry are separate records, joined by “and”; a condition that tells them apart may be missing. Equal entries are not always repeated. Compounds without any hit were thinned out: in the full panel of roughly 79,000, 15% have a hit. Where a structure was tested more than once in an assay, its records may differ in their call. Activity calls are given as the source filed them. Cut-off read from the data, not from the text of the source: active = growth inhibition above about 70%; inactive = the rest.

The nature of test [1]: NCI Yeast Anticancer Drug Screen. Data for the rad50 strain (AID 155).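 Note: 0% = growth of vehicle-only cultures of the same strain.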 As to conditions: S. cerevisiae rad50 strain growth inhibition; at 50.0 µM; stronger effect = higher value. An outline of the steps: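 Relative growth inhibition (compound vs vehicle) was measured in yeast with a defined repair-gene alteration.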
Test [2] is described as follows: NCI Yeast Anticancer Drug Screen. Data for the mec2-1 strain (AID 157). Conditions: S. cerevisiae mec2-1 strain, at 50.0 µM, stronger effect = higher value. The method in brief:
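Cells of the genetically defined mec2-1 yeast strain are incubated with test compound. Inhibition of growth is calculated against vehicle-treated controls.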

A short description of test [3]: NCI Yeast Anticancer Drug Screen. Data for the sgs1 mgt1 strain (AID 161).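 Note: 0% = growth of cultures given vehicle only.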 Conditions: S. cerevisiae sgs1 mgt1 strain, at 50.0 µM, stronger effect = higher value. The method in brief:
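Read-out: growth inhibition vs vehicle controls. Cells: mutant yeast strain deficient in DNA damage repair.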

Test [4] is described as follows: NCI Yeast Anticancer Drug Screen. Data for the cln2 rad14 strain (AID 165).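 Note: 0% = growth equal to vehicle treated cultures.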 Conditions: S. cerevisiae cln2 rad14 strain, at 50.0 µM, stronger effect = higher value. The method in brief:
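The screen exposed genetically defined yeast (cln2 rad14) to test compounds and scored growth inhibition relative to vehicle-treated controls.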

Test [5] is described as follows: NCI Yeast Anticancer Drug Screen. Data for the bub3 strain (AID 167). Conditions: S. cerevisiae bub3 mutant strain, at 50.0 µM, stronger effect = higher value. An outline of the steps: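 Screening used yeast with an engineered genetic alteration affecting cell cycle control. Compound-exposed cultures were compared with vehicle cultures, and reduced growth was taken as inhibition.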

Test [6] can be described thus: NCI Yeast Anticancer Drug Screen. Data for the mlh1 rad18 strain (AID 175). Conditions: S. cerevisiae mlh1 rad18 strain growth inhibition; at 50.0 µM; stronger effect = higher value. The method in brief:
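Compound-treated yeast growth, normalised to vehicle controls. Strain bears defined DNA repair mutations.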

`O=C(NC1CCCCC1)c1c(O)[nH]c(=S)[nH]c1=O`: the growth inhibition was -20.4% (inactive) in test [1]; -0.3% (inactive) in test [2]; 14.8% (inactive) in test [3]; 12.2% (inactive) in test [4]; -4.9% (inactive) in test [5]; -0.55% (inactive) in test [6].
Take `O=C(O)C1C2C=Cc3ccccc3C21` (stereo unspecified): the growth inhibition is 4.5% (inactive) in test [1]; 2.9% (inactive) in test [2]; -11.3% (inactive) in test [3]; -26.6% (inactive) in test [4]; -6.2% (inactive) in test [5]; 6.45% (inactive) in test [6].
Regarding `CCC1=C(CC2NCCc3cc(OC)c(OC)cc32)CC2c3ccccc3CCN2C1` (stereo unspecified), the growth inhibition in test [1] is -16.8% (inactive); in test [2] it was -26.5% (inactive); in test [3], -42.7% (inactive); in test [4], -9.75% (inactive); in test [5], -22.8% (inactive); in test [6], -16.3% (inactive).
In the case of `[Cl][Sn]([Cl])([c]1ccccc1)[c]1ccccc1`, the growth inhibition was 0.95% (inactive) and 97.1% (active) in test [1]; 29.9% (inactive) and 96.2% (active) in test [2]; 41.5% (inactive) and 95.1% (active) in test [3]; -35.4% (inactive) and 95.2% (active) in test [4]; 48.4% (inactive) and 95.8% (active) in test [5]; 51% (inactive) and 97.2% (active) in test [6].
For the compound `CC(CC(C)(C)C)C(=O)Cl` (stereo unspecified), the growth inhibition in test [1] was 7.85% (inactive); in test [2] it was -2.7% (inactive); in test [3], 5.35% (inactive); in test [4] it was 10.9% (inactive); in test [5], 4.15% (inactive); in test [6], 23.4% (inactive).
Take `CC(C)=CCN1CCC2(C)c3cc(O)ccc3CCC2C1` (stereo unspecified): the growth inhibition in test [1] is -9.9% (inactive); in test [2], -8.8% (inactive); in test [3], -0.8% (inactive); in test [4], -31.2% (inactive); in test [5], -6.5% (inactive); in test [6], -2.1% (inactive).
